Assay outcomes deposited in PubChem by National Center for Advancing Translational Sciences (NCATS).
DT40 TDP1 CPT: DT40-hTDP1 cell growth loss with CPT; chicken DT40 Tdp1-/-;hTDP1 cells + 20 nM CPT, ATP luminescence, 48 h; Potency, µM (series often up to 46.2 µM), without a hit: at the highest dose activity change, negative = growth inhibition, actives largely listed as inhibitors; 420,000 compounds, 12% hits; AID 686979; further: potency means the concentration at half of the fitted maximal effect; nearly all actives have a fitted effect of over 55% in size
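Chicken DT40 Tdp1-/- cells complemented with human TDP1, 400 cells/well, exposed to compounds plus 20 nM camptothecin for at least 48 h at 37 C; viability read as ATP content by CellTiter-Glo luminescence.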
TDP1 cell noCPT: qHTS for Inhibitors of human tyrosyl-DNA phosphodiesterase 1 (TDP1): qHTS in cells in absence of CPT. DT40 Tdp1-/- hTDP1 cells, no CPT, ATP luminescence, 48 h. Potency, µM (doses to about 46.2 µM), for inactives: at the highest dose activity change, negative = growth inhibition, most hits filed as inhibitors. 420,000 compounds, 15% hits. AID 686978, 2013; further: potency means the concentration at half of the fitted maximal effect; nearly all actives have a fitted effect of over 55% in size
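Chicken DT40 Tdp1-/- cells stably complemented with human TDP1 were seeded at 400 cells/well with DMSO in place of 20 nM camptothecin. After compound pinning, cells grew at least 48 hr at 37 °C; viability read by CellTiter-Glo luminescence.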
HT1080NT lethal: kills 2HG-producing HT-1080-NT fibrosarcoma cells; HT-1080-NT fibrosarcoma viability, CellTiter-Glo ATP luminescence, 48 h; Potency, µM (highest dose often 46.1 µM), inactives show at the top dose activity, negative = less viability, usual class: cytotoxic; 360,000 compounds, 1.6% hits; AID 686970;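 further: NT is the 2HG producing partner of a matched IDH1 knockdown line; potency means the concentration at half of the fitted maximal effect; 0% = DMSO-treated cells and -100% = media-only wells without cells; nearly all actives have a fitted effect of over 55% in size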
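Viability of the 2HG-overproducing fibrosarcoma line after 48 hours of compound exposure at 37 degrees C was determined by luminescence with CellTiter-Glo, and concentration-effect curves were then fitted and categorized.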
IL1B secr inh: inflammasome signaling inhibition, IL-1 beta readout | activity change, % at 57.5 µM | 360,000 compounds, 4.7% hits | THP-1 LPS/ATP IL-1B secretion, AlphaLISA, 16 h; hits give low values; in the data active means activity change below about -50%; inconclusive means mostly about -30% to -49%
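THP-1 cells pretreated 1 hr with compounds (up to 57.5 uM final), then stimulated with LPS (250 ng/mL final) plus ATP (1.25 mM final); secreted IL-1B measured by AlphaLISA after 16 hr, decreased signal indicating inhibition.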
uPA generation: inhibitors of cell surface uPA generation; Potency, µM (doses to about 38.3 µM), for inactives: at the highest dose activity change, negative = inhibition, actives largely listed as inhibitors; 330,000 compounds, 0.31% hits; cell surface uPA generation assay, qHTS; active means well fitted inhibition curve with a large enough effect; inconclusive means small, poorly fitted or top-dose-only effect; inactive means no such curve, though single readings can be large or run the other way; tested in mouse RAW 264.7 cells; further: potency means the concentration at half of the fitted maximal effect; nearly all actives have a fitted effect of over 55% in size
HT1080 IDH1KD tx: HT-1080 IDH1 knockdown cell toxicity (counter line) | 360,000 compounds, 2% hits | AID 686971 | Potency, µM (titrated, usually from 46.1 µM), without a hit: top-dose activity, negative = toxicity, hits mostly cytotoxic | HT-1080 IDH1 knockdown viability, ATP luminescence, 48 h;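 further: potency means the concentration at half of the fitted maximal effect; 0% = DMSO wells and -100% = cell-free medium wells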
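After a 2 h attachment period, IDH1KD HT-1080 cells took pin-transferred compound for 48 h at 37 °C; ATP-based luminescence after 10 min room-temperature reagent incubation reported viability.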
* marks the source's active call; other numbers are inactive results; ? = inconclusive; / = no result shown; [ ] = another dose, or the depositor's remark. A selection: hits, their analogues and other compounds. The true share with any hit is near 19%. Unless noted, the call rests on the fitted dose curve; in most records, active means well fitted curve in the direction sought with a large enough effect; inconclusive means small, poorly fitted or top-dose-only effect, or another doubt; inactive means no such curve, though single readings can be large; an effect the other way counts as inactive or inconclusive. Unless noted, on the % scale 0 is the no-effect control and ±100 the full control effect.

SMILES	DT40 TDP1 CPT	TDP1 cell noCPT	HT1080NT lethal	IL1B secr inh	uPA generation	HT1080 IDH1KD tx
CCOc1ccc(CCNC(=O)CCc2cn(Cc3ccc(C)cc3)c3ccccc23)cc1	?	12µM*	/	/	/	/
COc1ccc(NC(=O)c2ccc(-n3nc(C)cc3C)cc2)cc1OC	?	?	5%	-51*	1%	-2%
CCOC(=O)N1CCN(C(=O)C[C@@H]2C[C@@]3(C(=O)OC)CCCCC=C3N(CCc3ccc(OC)c(OC)c3)C2=O)CC1	?	?	7%	-9	/	16%
Cc1sc2ncnc(NCC(C)(C)N3CCOCC3)c2c1C	2.1µM*	1.5µM*	-28%	?	-13%	-21%[9.24 µM]
O=C(COc1ccc([N+](=O)[O-])cc1Cl)N1CCOCC1	-11%	-10%	-2%	18	-1%	-9%
COC(=O)[C@@]12C[C@@H](CC(=O)NCc3cccc4ccccc34)C(=O)N(Cc3cccc4ccccc34)C1=CCC(C)(C)C2	18µM*	?	7%	-11	/	2%
COc1ccc(-c2oc3ccccc3c2C#Cc2cncn2C)cc1	16µM*	18µM*	?	?	?	?
Nc1ccccc1-n1nc2ccc3ccccc3c2n1	?	-27%	-7%	51	/	-4%
Nc1c(C(=O)NCc2ccc3c(c2)OCO3)c2nc3ccccc3nc2n1CCCN1CCOCC1	23µM*	?	?	-98*	?	7%[9.24 µM]
COC(=O)C1=C(N)Oc2cc(N(C)C)ccc2C1c1ccccc1OC (configuration not stated)	4.6µM*	4.6µM*	?	-19	-7%	4.1µM*
Cc1ccccc1-c1cnc(C(O)c2cc(Cl)cc(Cl)c2)[nH]1 (configuration not stated)	?	?	?	-24	/	?
Nc1nc(Sc2c([N+](=O)[O-])cc(C(F)(F)F)cc2[N+](=O)[O-])n[nH]1	7.3µM*	21µM*	?	-100*	-8%	?
Cc1cc(C)cc(OCC(=O)Nc2ccc(N3CCCC3)cc2)c1	?	-14%	-34%	-9	5%	-28%
CC1CCc2c(sc(NC(=O)c3cc(-c4cccc(Cl)c4)on3)c2C(N)=O)C1 (configuration not stated)	-8%	-5%	/	/	/	/
Cc1ccc2ccc3ccc(C)nc3c2n1	0.016µM*	0.15µM*	0.0058µM*	63	?	?
COc1ccccc1CNC(=O)[C@H](C)N1C(=O)N2CCc3c([nH]c4ccccc34)[C@@]2(C)C1=O	29µM*	18µM*	3%	-4	-8%	2%
CCN1CCN(C(c2cccs2)C(C)NC(=O)CC(C)C)CC1 (configuration not stated)	1%	-20%	11%	3	4%	-1%
CC(C)(C)NC(=O)NC(=O)CN1CCN(C(c2ccccc2)c2ccccc2)CC1	9.2µM*	?	12%	3	-3%	4%
Cc1ccc(NC(=O)c2c(NC(=O)Cc3ccccc3)sc3c2CCC3)cc1	-1%	?	/	/	/	/
Cc1ccc(CNc2nc3cc(-c4ccccc4C)sc3c(=O)n2C)c(C)c1	?	?	?	-14	/	?
CCCN1CCN(CCNC(=O)Nc2ccc(OC)cc2OC)CC1	-16%	-25%	/	/	/	/
C/C(=N\NC(=O)c1[nH]c2c([N+](=O)[O-])cc(C)cc2c1-c1ccccc1)c1cccnc1	26µM*	15µM*	-8%	-21	-4%	0%
CC(C)NC(=O)c1cc2c(Cl)nc3ccccc3c2s1	-27%	?	/	/	/	/
CC(C)c1ccc(/C=N/Nc2ccc(C(=O)O)cc2)cc1	-23%	4%	2%	49	10%	5%
COc1ccc(CNC(=O)C[C@H]2C[C@H](C(=O)N3CCCCC3)[C@@]3(C)c4[nH]c5cc(CCC(=O)N(C)C)ccc5c4CCN3C2=O)cc1OC	-13%	-15%	-1%	-9	0%	5%
SMILES	DT40 TDP1 CPT	TDP1 cell noCPT	HT1080NT lethal	IL1B secr inh	uPA generation	HT1080 IDH1KD tx
COc1cc([N+](=O)[O-])ccc1NC(=O)CCS(=O)(=O)c1ccc2c(c1)n(C)c(=O)c(=O)n2C	5%	7%	18%	1	3%	17%
O=C(CN1CCCC1)Nc1c2c(nc3ccccc13)N(Cc1ccccc1)CC2	21µM*	-30%	?	-6	-8%	?
CC(NC(=O)c1cc2c(s1)CS(=O)(=O)C2)c1ccccc1 (configuration not stated)	-6%	-10%	-8%	-5	2%	0%
COc1cccc(CN(C)C(=O)c2ccc3c(=O)n4c(nc3c2)CCC4)c1OC	10%	3%	4%	-3	-1%	0%
CC1(C)ON=C(c2cccc(F)c2)NC1=O	16%	7%	24%	45	/	23%
Cc1ccc(C)c(-c2nnc(NC(=O)c3ccco3)o2)c1	?	?	-1%	8	-10%	-27%
C=CS(=O)(=O)c1c2cc(OC)ccc2nc2ccc(OC)cc12	2.3µM*	2.6µM*	?	-98*	-9%	?
COc1ccc2nc3n(c(=O)c2c1)-c1cc2ccccc2cc1C(=O)NC3Cc1ccccc1 (configuration not stated)	?	21µM*	-15%	-4	/	-6%
Cc1cc(C(=O)CSc2nnc(-c3ccccc3F)o2)c(C)n1Cc1cccs1	23µM*	?	7%	43	0%	-6%
O=C(CSc1nnc(SCc2ccccc2)s1)N/N=C/C=C/c1ccccc1[N+](=O)[O-]	?	16µM*	9%	-2	-6%	16%
CC1CCC(NC(=O)c2cc3ccccc3cc2O)CC1 (configuration not stated)	?	?	-5%	-3	-26%	-3%
CC(C)CN1CCC(=O)N([C@H](CSc2ccccc2)Cc2ccccc2)CC1	18µM*	16µM*	-1%	-17	-20%	-9%
Nc1c(C(=O)N2CCCCC2)sc(=S)n1-c1ccccc1	21µM*	?	16%	-22	/	4%
